Assay results as given in ChEMBL document CHEMBL3988442, “University of Dundee, Small-Polar-MMV Screening Library” (2021).
For some of these results: Results with a measured potency or affinity are listed apart.

How the values were obtained:
Set-up in all cases: scale not given: direction of the effect not stated beside the values
[1] = target: Protein translocase subunit SecA (Escherichia coli (strain K12)) (UniProt P10408); experiment: Assay to Identify E. coli SecA ATPase Inhibitors; format: functional; details: 30 µM
Sequence of Protein translocase subunit SecA (Escherichia coli (strain K12)) (P10408 whole entry): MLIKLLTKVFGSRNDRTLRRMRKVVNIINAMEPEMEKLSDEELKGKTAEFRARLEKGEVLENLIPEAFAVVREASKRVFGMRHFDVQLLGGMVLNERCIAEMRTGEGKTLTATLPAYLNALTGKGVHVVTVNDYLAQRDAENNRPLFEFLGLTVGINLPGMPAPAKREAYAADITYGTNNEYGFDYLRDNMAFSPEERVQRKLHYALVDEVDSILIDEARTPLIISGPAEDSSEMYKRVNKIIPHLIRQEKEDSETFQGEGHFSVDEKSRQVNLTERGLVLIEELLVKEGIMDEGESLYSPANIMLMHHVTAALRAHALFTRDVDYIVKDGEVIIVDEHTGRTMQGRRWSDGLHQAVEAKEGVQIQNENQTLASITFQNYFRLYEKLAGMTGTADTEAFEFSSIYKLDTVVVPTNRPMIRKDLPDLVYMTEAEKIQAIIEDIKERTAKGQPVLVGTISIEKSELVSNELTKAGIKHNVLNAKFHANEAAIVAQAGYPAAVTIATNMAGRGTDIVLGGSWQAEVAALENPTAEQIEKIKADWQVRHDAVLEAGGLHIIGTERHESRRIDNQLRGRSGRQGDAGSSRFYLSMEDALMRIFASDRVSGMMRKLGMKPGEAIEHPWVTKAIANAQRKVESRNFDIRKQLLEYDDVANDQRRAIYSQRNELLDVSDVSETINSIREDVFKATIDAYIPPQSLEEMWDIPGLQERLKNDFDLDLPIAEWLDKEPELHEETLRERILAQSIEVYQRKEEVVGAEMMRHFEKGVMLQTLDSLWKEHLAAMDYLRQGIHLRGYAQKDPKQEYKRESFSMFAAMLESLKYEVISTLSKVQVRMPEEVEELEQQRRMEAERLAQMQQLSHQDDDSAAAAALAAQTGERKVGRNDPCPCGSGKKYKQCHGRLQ

[2] = target: T1, Ubiquitin-activating enzyme e1, putative (Leishmania donovani (strain BPK282A1)) (UniProt E9BSI1); experiment: Leishmania donovani Ubiquitin Activating Enzyme (LdE1); format: functional; details: 30 µM
T1 sequence (whole entry): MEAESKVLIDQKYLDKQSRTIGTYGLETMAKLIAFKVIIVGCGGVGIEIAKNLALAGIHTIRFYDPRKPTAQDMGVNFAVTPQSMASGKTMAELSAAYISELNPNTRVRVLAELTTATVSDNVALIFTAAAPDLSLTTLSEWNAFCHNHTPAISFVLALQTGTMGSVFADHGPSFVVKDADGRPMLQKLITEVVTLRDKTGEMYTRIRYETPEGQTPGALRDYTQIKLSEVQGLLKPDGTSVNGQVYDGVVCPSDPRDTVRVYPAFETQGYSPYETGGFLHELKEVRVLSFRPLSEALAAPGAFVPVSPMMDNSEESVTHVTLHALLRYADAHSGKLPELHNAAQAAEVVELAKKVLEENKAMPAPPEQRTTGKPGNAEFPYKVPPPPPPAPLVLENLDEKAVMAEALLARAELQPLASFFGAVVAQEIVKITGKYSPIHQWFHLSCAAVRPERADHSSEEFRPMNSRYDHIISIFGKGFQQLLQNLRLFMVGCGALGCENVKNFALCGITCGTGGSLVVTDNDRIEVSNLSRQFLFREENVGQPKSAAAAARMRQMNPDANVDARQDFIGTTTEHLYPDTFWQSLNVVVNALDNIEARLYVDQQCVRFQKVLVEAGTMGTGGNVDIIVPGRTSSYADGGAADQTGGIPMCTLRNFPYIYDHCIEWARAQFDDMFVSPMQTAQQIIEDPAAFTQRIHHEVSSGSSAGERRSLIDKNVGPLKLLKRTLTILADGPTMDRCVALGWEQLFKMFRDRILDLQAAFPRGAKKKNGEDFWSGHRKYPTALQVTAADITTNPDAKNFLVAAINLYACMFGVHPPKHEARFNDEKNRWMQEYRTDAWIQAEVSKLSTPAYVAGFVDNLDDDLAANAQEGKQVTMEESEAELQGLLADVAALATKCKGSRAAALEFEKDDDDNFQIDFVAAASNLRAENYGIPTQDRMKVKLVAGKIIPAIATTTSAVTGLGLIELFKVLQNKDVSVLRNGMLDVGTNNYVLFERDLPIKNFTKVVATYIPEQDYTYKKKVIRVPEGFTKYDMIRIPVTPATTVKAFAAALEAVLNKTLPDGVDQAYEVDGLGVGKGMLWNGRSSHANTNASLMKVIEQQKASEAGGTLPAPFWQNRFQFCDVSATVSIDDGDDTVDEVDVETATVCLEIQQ

[3] = target: AMP-activated protein kinase, AMPK (Homo sapiens) (UniProt P54646+O43741+P54619+Q9UGJ0+Q9Y478+Q13131+Q9UGI9); experiment: AMP-dependent Kinase enzyme assay. An in vitro enzyme assay that detects ADP turnover that is directly proportional to AMPK activity. This uses naive AMPK that is activated during the assay with MK-8722; format: functional; details: 30 µM
[4] = target: Sialic acid-binding Ig-like lectin 9 (Homo sapiens) (UniProt Q9Y336); experiment: Hs-Siglec9 ALPHAscreen SOP 20170721; details: 10 µM
Sequence of Sialic acid-binding Ig-like lectin 9 (Homo sapiens) (Q9Y336 whole entry): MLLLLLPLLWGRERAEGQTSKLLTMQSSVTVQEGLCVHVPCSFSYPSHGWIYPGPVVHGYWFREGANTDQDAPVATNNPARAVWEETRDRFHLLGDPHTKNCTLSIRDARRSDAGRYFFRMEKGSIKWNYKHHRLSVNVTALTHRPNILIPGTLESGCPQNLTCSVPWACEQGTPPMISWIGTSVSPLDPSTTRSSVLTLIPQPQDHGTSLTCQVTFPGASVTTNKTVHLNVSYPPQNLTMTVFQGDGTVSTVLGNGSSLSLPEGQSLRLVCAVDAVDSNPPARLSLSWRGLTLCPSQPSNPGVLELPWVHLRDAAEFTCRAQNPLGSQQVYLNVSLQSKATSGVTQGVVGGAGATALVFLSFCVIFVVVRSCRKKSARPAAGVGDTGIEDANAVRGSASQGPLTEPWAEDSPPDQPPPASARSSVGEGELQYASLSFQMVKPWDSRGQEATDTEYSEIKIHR

Trypanosoma cruzi = experiment: Trypanosoma cruzi phosphomannomutase and mannose-1-phosphate guanylyltransferase assay; format: functional; details: 10 µM
[5] = target: T2, Arginase-2, mitochondrial (Homo sapiens) (UniProt P78540); experiment: in vitro enzyme assay to detect the production of urea directly proportional to the activity of Arginase II; format: functional; details: 33.3 µM; note: in the data most compounds retested in dose-response had high values
T2 sequence (whole entry): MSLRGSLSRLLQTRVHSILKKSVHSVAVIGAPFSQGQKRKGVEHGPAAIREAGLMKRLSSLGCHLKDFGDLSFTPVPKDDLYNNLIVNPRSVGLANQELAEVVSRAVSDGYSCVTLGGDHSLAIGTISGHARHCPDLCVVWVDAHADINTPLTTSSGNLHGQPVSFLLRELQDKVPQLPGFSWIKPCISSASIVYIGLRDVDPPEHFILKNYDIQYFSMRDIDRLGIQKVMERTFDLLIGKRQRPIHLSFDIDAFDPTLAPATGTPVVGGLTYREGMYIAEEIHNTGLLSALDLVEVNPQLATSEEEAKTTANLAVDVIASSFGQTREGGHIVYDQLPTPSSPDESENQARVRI

[6] = target: T3, Proteasome subunit beta (Trypanosoma cruzi) (UniProt O96673); experiment: Trypanosoma cruzi proteasome chymotrypsin-like activity (TcProtChymo) assay.; note: in the data most compounds retested in dose-response had high values; format: functional; details: 9.37 µM
T3 sequence (whole entry): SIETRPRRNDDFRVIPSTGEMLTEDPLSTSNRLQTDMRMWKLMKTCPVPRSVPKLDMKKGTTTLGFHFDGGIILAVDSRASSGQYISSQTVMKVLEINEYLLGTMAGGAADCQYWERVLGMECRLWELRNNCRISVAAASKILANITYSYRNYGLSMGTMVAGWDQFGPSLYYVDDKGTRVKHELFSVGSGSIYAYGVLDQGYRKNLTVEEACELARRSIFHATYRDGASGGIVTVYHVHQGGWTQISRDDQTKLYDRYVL

Homo sapiens = organism: Homo sapiens; experiment: To identify inhibition of the IFN signalling (Jak-Stat) pathway via expression of an eGFP reporter gene under the control of an IFN-stimulated response element (ISRE) containing MxA promoter.; format: functional; details: 30 µM
[7] = target: T4, Tyrosyl-tRNA synthetase, putative (Trypanosoma cruzi (strain CL Brener)) (UniProt Q4DSP6); experiment: Trypanosoma cruzi tyrosyl tRNA synthetase (TcYRS) _High Tyrosine SOP; format: functional; details: 30 µM; note: in the data most compounds retested in dose-response had high values
T4 sequence (whole entry): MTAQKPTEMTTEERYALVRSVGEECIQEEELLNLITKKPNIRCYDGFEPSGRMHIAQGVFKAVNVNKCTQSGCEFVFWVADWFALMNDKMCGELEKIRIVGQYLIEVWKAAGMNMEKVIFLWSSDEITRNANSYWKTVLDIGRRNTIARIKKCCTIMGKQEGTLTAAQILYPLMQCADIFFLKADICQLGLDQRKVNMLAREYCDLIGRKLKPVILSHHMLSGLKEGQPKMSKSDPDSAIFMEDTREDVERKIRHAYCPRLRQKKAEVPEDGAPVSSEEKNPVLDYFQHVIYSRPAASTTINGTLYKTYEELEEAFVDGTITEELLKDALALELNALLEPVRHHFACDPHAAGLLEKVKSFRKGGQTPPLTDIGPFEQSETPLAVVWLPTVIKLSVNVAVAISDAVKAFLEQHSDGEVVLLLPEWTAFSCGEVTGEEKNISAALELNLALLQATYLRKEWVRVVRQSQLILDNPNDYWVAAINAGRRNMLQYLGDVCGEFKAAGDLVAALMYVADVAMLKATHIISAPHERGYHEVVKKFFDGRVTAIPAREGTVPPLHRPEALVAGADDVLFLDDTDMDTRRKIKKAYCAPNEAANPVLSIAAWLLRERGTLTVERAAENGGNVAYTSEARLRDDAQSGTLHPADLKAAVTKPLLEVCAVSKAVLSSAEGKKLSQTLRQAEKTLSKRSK

[8] = target: T4, Tyrosyl-tRNA synthetase, putative (Trypanosoma cruzi (strain CL Brener)); experiment: Trypanosoma cruzi tyrosyl tRNA synthetase (TcYRS) SOP; format: functional; details: 30 µM
[9] = target: Chromo domain-containing protein 1 (Saccharomyces cerevisiae (strain ATCC 204508 / S288c) (Baker's yeast)) (UniProt P32657); experiment: ScCHD-1 Enzyme Inhibition Assay; format: functional; details: 30 µM; note: in the data most compounds retested in dose-response had high values
Sequence of Chromo domain-containing protein 1 (Saccharomyces cerevisiae (strain ATCC 204508 / S288c) (Baker's yeast)) (P32657 whole entry, the tested form may be a part): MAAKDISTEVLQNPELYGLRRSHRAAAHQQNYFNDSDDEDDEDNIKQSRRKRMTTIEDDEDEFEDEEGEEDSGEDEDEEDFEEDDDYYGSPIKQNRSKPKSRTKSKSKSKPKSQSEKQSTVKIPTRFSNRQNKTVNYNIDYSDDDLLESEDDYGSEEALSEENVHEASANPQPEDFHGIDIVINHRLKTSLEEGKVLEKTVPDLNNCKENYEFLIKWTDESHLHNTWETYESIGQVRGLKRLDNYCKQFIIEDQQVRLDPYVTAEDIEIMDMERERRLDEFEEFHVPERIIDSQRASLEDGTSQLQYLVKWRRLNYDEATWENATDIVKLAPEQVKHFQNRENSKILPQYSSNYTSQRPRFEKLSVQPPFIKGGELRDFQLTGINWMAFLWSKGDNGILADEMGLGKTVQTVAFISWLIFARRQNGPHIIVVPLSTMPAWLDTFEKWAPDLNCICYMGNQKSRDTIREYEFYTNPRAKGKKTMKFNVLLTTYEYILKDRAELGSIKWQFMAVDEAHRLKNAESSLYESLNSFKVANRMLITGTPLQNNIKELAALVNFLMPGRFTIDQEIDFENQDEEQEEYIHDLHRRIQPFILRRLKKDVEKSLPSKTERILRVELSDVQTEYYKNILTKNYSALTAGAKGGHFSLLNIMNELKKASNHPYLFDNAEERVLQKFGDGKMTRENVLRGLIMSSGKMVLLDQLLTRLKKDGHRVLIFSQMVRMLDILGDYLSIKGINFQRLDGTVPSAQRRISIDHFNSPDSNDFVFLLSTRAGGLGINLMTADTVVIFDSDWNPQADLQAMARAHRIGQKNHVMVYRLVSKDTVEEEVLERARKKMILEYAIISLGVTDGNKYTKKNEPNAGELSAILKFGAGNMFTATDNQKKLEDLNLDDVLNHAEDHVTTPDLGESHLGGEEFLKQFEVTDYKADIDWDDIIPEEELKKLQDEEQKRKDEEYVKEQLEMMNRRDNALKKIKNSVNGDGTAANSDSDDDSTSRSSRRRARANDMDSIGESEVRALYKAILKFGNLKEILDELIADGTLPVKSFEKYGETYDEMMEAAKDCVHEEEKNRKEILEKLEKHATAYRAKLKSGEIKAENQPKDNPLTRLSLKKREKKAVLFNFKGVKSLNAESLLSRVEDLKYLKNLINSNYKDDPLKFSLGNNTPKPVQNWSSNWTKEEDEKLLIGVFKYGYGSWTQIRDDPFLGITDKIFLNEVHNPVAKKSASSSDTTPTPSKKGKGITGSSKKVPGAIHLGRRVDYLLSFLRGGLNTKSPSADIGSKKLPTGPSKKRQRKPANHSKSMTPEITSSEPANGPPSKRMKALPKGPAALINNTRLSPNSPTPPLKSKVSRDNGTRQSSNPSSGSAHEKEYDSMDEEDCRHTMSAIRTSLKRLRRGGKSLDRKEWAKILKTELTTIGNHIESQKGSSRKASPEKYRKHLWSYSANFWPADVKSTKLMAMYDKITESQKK

SMILES	Percent Effect [1] [%]	Percent Effect [2] [%]	Percent Effect [3] [%]	Percent Effect [4] [%]	Percent Effect (Trypanosoma cruzi) [%]	Percent Effect [5] [%]	Percent Effect [6] [%]	Percent Effect (Homo sapiens) [%]	Percent Effect [7] [%]	Percent Effect [8] [%]	Percent Effect [9] [%]
Cc1ccc(CNCCOc2ccc(S(C)(=O)=O)cc2)cc1	-7.67	-5.48	4.35	-1.11	-2.18	-0.798	-3.68	9.56	4.17	-1.24	3.43
Cc1ccc2cc(C3(O)CCN(C(=O)CN4CCCC4)CC3)ccc2n1	-2.77	-1.39	-1.64	-0.537	-4.96	3.53	11.9	4.91	2.1	5.13	0.856
COc1ccc(CCN2CCCC(Cn3nc(C)nc3C)C2)cc1 (stereo unspecified)	-1.76	-11.4	-0.842	1.01	2.77	-2.8	8.58	-4.76	8.33	10.1	-19.5
CCOCCN1CCn2c(C)nnc2C1	2.73	19	2.63	-1.98	-5.03	-3.23	13.9	11.9	4.17	12.7	-27.4
CC(=O)N1CCC2(CCCN(C(=O)c3ccccc3)C2)C1 (stereo unspecified)	-2.42	0	11	-1.1	-1.57	3.03	1.85	-0.0486	2.13	1.28	5.13
COCCc1noc(CN2CCCC(Cn3nc(C)nc3C)C2)n1 (stereo unspecified)	-3.69	16.2	-5.81	6.95	0.472	-7.62	3.6	8.21	10.3	23.5	-11.8
O=C(NCCCn1cncn1)N1CCCC(N2CCCC2)C1 (stereo unspecified)	-3.14	21.1	-6.64	-3.21	3.01	2.3	13.4	14.6	5.39	19.5	-10.5
COc1ccc(C2Nc3cc(Cl)ccc3C3=NCCN32)cc1OC (stereo unspecified)	-5.72	2.67	2.8	3.39	3.54	-5.83	13.1	8.26	4.25	8.97	-11.7
CN(C)C(=O)Cc1nc(CN2CCCCC2Cn2cccn2)cs1 (stereo unspecified)	-2.18	-2.63	87.3	-6.24	1.07	-2.37	12.8	9.75	1.06	-5.2	-0.00308
O=C1CC(c2ccncc2)C2(CCN(C(=O)c3ccc[nH]3)CC2)N1 (stereo unspecified)	-2.27	18.9	-1.68	-16.4	4.01	-5.41	8.86	14.6	3.24	15.4	-0.00396
COC(=O)c1cc(OCC2CCC2)cc(C(=O)N[C@H]2CC[C@H](O)CC2)c1	-8.61	0	-13.1	12.3	-5.09	-0.455	2.66	32.3	0	0	0.449
